PD-1 reverse act: activators reversing PD-1 mediated T-cell inhibition; primary human CD4 T cells, PD-L1 beads, CellTiter-Glo 96 h; activation, % (test concentration not listed); 29,000 tested, under 10 active; AID 2316; call rule not given here;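 note: 0% = median vehicle wells and 100% = positive control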
NOMO-1 viab: STK33 inhibitor candidate reducing NOMO-1 cell viability; inhibition, % (concentration not given with the values); actives 7.5% (n = 37,000); NOMO-1 AML viability, CellTiter-Glo luminescence, 72 h; in the data active = inhibition above about 80%; inconclusive = no clear call, values can overlap the other calls
U2OS ROS induce: inducers of reactive oxygen species in cancer cells. U2OS ROS induction, H2DCF-DA fluorescence. ROS induction (% of piperlongumine), % at 10 µM. actives 2% (n = 46,000); in the data active = ROS induction above about 79%, passing the limit was not always enough; inconclusive = no clear call, values can overlap the other calls;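 note: 0% = DMSO vehicle median and 100% = reference compound median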
* marks the source's active call; other numbers are inactive results; ? = inconclusive; . = no result shown. Many of the other results were omitted from the sample, so hits are more common in it than they were.

SMILES | PD-1 reverse act | NOMO-1 viab | U2OS ROS induce
O=[N+]([O-])c1ccc(N2CCN(S(=O)(=O)c3ccc(Cl)s3)CC2)cc1NCc1ccco1 | 1.6 | -14.2 | 35.6
O=C1NCN(c2ccccc2)C12CCN(CCCC(c1ccc(F)cc1)c1ccc(F)cc1)CC2 | . | 113.6* | 7.2
CCOC(=O)C1=C(S)N(C#N)C(=O)C(C#N)C12CCNCC2 (centres undefined) | 0.6 | 10.5 | -29.2
CCOc1ccc(NC(=O)c2cc(-c3ccc(F)cc3)[nH]c2C)cc1 | . | . | 14.5
C[C@@H]1CN([C@H](C)CO)C(=O)Cc2cc(NC(=O)Nc3ccc(C(F)(F)F)cc3)ccc2O[C@@H]1CN(C)C(=O)NC1CCCCC1 | -1.9 | 112.3* | 28.6
COc1ccc(-c2cc(N)n(S(=O)(=O)Cc3ccccc3)n2)cc1 | . | . | -10.0
COc1ccc(-c2noc(CSc3nnc(-c4ccccc4)n3C)n2)cc1 | 0.2 | -4.9 | 124.6*
COc1cc2nc(N3CCN(C(=O)C4COc5ccccc5O4)CC3)nc(N)c2cc1OC (centres undefined) | -1.0 | -2.3 | -1.3
COC(=O)c1cccc(NC(=O)CN(c2ccc(Br)c(C)c2)S(C)(=O)=O)c1C | 0.2 | 36.4 | -2.5
Cc1cccc(NC(=O)CSc2nnc(-c3ccc(Cl)cc3)n2-c2cccc(C)c2)c1 | -12.5 | 128.0* | -11.5
CCOC(=O)c1sc(C)c2c(=O)[nH]c(-c3ccccc3)nc12 | . | . | -16.2
O=C(NCc1ccco1)c1ccc(-n2c(=S)[nH]c3ccccc3c2=O)cc1 | . | . | 3.4
CCc1nnc(NC(=O)Cc2coc3ccc(C)cc23)s1 | . | . | 7.0
CCCCc1[nH]nc2c1C1(CCCCC1)C(C#N)=C(N)O2 | . | . | -13.4
Cc1ccc(NC(=O)c2ccc(OC(C)C(=O)Nc3ccccc3)cc2)cc1 (centres undefined) | . | 47.5 | .
COCCN1C(=O)/C(=C/c2cn(CC(=O)OC)c3ccccc23)C(=O)N(c2ccccc2)C1=O | 1.3 | 28.1 | 93.0*
Cc1ccc(N2C(=O)c3ccccc3C2=O)cc1 | . | . | -2.9
C[C@H]1CN([C@@H](C)CO)C(=O)Cc2cc(NC(=O)NC3CCCCC3)ccc2O[C@H]1CN(C)S(=O)(=O)c1cn(C)cn1 | 3.9 | -13.2 | 14.3
CCOC(=O)N1CCN(C(=O)CNC(=S)N(Cc2cccs2)C2CCCCC2)CC1 | . | . | 2.0
Cc1ccc(S(=O)(=O)Nc2ccc3c(c2)CC(=O)N([C@H](C)CO)C[C@@H](C)[C@H](CN(C)Cc2ccc(-c4ccccc4)cc2)O3)cc1 | -5.1 | 95.2* | ?
C[C@@H]1CN([C@@H](C)CO)C(=O)Cc2cc(NS(=O)(=O)c3cccs3)ccc2O[C@@H]1CN(C)Cc1ccc(-c2ccccc2)cc1 | . | 52.6 | 18.4
O=C1CON(c2ccc(Cl)c(Cl)c2)C(=O)N1 | . | . | -7.0
C[C@H]1CN([C@@H](C)CO)C(=O)Cc2cc(NC(=O)Cc3cn(C)c4ccccc34)ccc2O[C@H]1CN(C)C(=O)Nc1ccc(C(F)(F)F)cc1 | -1.2 | 11.6 | 99.5*
CSc1ccc(/C=N/N(C)S(=O)(=O)c2ccc(C)cc2)cc1 | 1.6 | 62.2 | 72.1
COc1cc(C(=O)Nc2ccc(Oc3ncnc4sc(C)c(C)c34)cc2)cc(OC)c1OC | -0.7 | 21.4 | 104.3*
SMILES | PD-1 reverse act | NOMO-1 viab | U2OS ROS induce
C[C@H](CO)N1C[C@H](C)[C@@H](CN(C)Cc2ccc3c(c2)OCO3)Oc2c(NC(=O)Nc3ccc(C(F)(F)F)cc3)cccc2C1=O | . | 103.8* | 6.2
C[C@@H]1O[C@@H](O[C@@H]2[C@@H](O)[C@H](O[C@@H]3[C@@H](O)[C@@H](O)[C@H](O[C@H]4[C@H](OC(=O)[C@]56CCC(C)(C)C[C@H]5C5=CCC7[C@@]8(C)C[C@H](O)[C@H](O[C@@H]9O[C@H](C(=O)O)[C@@H](O)[C@H](O)[C@H]9O)[C@@](C)(CO)C8[C@H](O)C[C@@]7(C)[C@]5(C)C[C@H]6O)OC[C@H](O)[C@@H]4O)O[C@H]3C)OC[C@H]2O)[C@H](O)[C@H](O)[C@H]1O (some centres undefined) | 2.5 | 19.2 | 13.1
CCn1cc(CCCC(=O)NCCC2=CCCCC2)c2ccccc21 | . | . | -6.9
N#Cc1c(N)c(C#N)c(=S)n(CC2CCCO2)c1N (centres undefined) | . | . | 0.6
CCCCN(C)c1ncnc2c1sc1nc3c(cc12)COC(C)(C)C3 | . | . | 41.6
C=CCNc1sc(N)c(C#N)c1C(=O)c1ccc(Br)s1 | 0.0 | -26.5 | 24.6
Cn1c(SCC(=O)Nc2ccc(Cl)c(Cl)c2)nnc1-c1ccc(Cl)c(Cl)c1 | . | 105.8* | .
CC1=C2CCC(C(=O)O)=CC2C(C(C)C)CC1 (centres undefined) | -0.3 | -1.0 | -6.7
Cn1c2c(c3ccccc31)C(C)(C)Cc1c-2cnn1-c1ccccc1 | . | . | 17.6
Nc1c2ccccc2nc2ccccc12 | . | 106.8* | 3.5
CC(=O)Oc1c(I)c(=O)n(C)c2ccccc12 | -11.9 | 120.8* | 37.6
COCCOC(=O)N1C(=O)[C@@]2(c3cc(C#CC4(O)CCCCCC4)ccc31)[C@H](C(=O)N1CCN(c3ncccn3)CC1)[C@H]1C(=O)O[C@H](c3ccccc3)[C@H](c3ccccc3)N1[C@@H]2c1ccccc1OCCO | . | . | 83.7*
COc1ccc(C)cc1NC(=O)CSc1nnc(-c2ccc(C(C)(C)C)cc2)n1C | -2.3 | 28.3 | 93.1*
COC(=O)CCS(=O)(=O)c1cccc2c(S(=O)(=O)CCC(=O)OC)cccc12 | 0.2 | 124.2* | 7.7
CC(=O)c1c(C)oc2ccc(N(C(=O)c3ccncc3)S(=O)(=O)c3ccc(F)cc3)cc12 | 0.3 | 31.1 | .
CCC(Sc1nncn1C)C(=O)Nc1ccc(OC(F)(F)F)cc1 (centres undefined) | . | . | -9.8
CCCCN(C)Cc1c(O)ccc2c(=O)c(-c3ccccc3OC)c(C(F)(F)F)oc12 | . | . | -0.3
CC1CC(C)CN(S(=O)(=O)c2ccc3c(c2)oc(=O)n3CC(=O)NC(C)c2ccccc2)C1 (centres undefined) | . | . | 1.9
CCc1ccc[n+](OC(=O)N(CC)CC)c1 | 0.5 | 101.6* | 10.5
COc1ccc([Si](C)(C)[C@H]2[C@H](CCO)O[C@@]3(C(=O)N(Cc4cccc(NC(=O)[C@H](C)O)c4)c4ccccc43)[C@@H]2C)cc1 | . | . | 11.8
CC(=O)Nc1ccc(S(=O)(=O)NC(C)C)cc1 | . | . | -6.8
CCOC(=O)CSc1nc(Nc2ccc(OC)cc2)c2cnc(N(CC)CC)nc2n1 | -5.1 | 120.3* | ?
O=C(c1ccc(CSc2nc3ccncc3n2Cc2ccc(F)cc2)cc1)N1CCCCC1 | . | . | 7.2
Cc1ccc(S(=O)(=O)N(C)C[C@H]2Oc3ccc(NC(=O)Nc4ccc(C(F)(F)F)cc4)cc3C(=O)N([C@H](C)CO)C[C@H]2C)cc1 | -1.7 | 92.0* | -0.5
CCN(CC)c1ncc2c(NCc3ccccc3)nc(SCc3ccccc3)nc2n1 | -2.2 | 42.7 | 129.2*
SMILES | PD-1 reverse act | NOMO-1 viab | U2OS ROS induce
COc1ccc(NC(=O)Nc2nn(Cc3c(F)cccc3Cl)cc2Cl)cc1OC | -1.2 | 26.5 | 29.5
Cc1sc(-n2cccc2)c(C#N)c1C | . | . | -5.3
Cc1noc(C)c1S(=O)(=O)Nc1ccc2c(c1)CC(=O)N([C@H](C)CO)C[C@@H](C)[C@H](CN(C)Cc1ccc(C(=O)Nc3ccccc3N)cc1)O2 | 0.0 | 30.5 | 3.1
CCc1ccc(N2CC(O)(c3ccccc3)[N+]3=C2CCCC3)cc1 (centres undefined) | . | . | -11.0
O=C(NCCc1ccccc1)Nc1ccc2c(c1)N(Cc1ccccc1)C(=O)c1ccccc1S2 | . | . | -3.1
COC(=O)c1ccccc1NC(=O)CN(c1ccc(F)c(Cl)c1)S(C)(=O)=O | 0.3 | -2.5 | -11.8
O=C(Nc1ccc(-c2nc3cc(NC(=O)C4CCCCC4)ccc3o2)cc1)C1CCCCC1 | 0.1 | 99.0* | 46.8
